# Cruzain Triton = qHTS Assay for Promiscuous and Specific Inhibitors of Cruzain (with detergent) | purified cruzain, Z-FR-AMC fluorescence, 0.01% Triton | Potency, µM, hits mostly inhibitors | 200,000 compounds, 0.43% hits; further: nearly all actives have a fitted effect of over 40% in size
# Target sequence (P25779 123-467 limits assumed): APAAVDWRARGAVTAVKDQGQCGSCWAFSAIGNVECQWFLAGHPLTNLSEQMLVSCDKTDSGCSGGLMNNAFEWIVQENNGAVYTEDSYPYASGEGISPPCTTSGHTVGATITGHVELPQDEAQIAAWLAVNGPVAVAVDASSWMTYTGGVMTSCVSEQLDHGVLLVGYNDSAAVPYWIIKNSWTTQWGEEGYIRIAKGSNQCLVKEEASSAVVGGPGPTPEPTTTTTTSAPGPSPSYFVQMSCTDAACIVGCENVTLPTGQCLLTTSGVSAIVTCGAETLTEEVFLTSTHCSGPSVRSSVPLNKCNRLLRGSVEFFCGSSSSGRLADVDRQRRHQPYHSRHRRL
#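 Compounds were screened in titration against cruzain (1.5 nM) with 0.01% Triton X-100 to counter colloidal aggregation. Activity was the AMC fluorescence increase over 60 s after adding 2 uM Z-FR-AMC at pH 5.5.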
# Cruzain inh noDet = qHTS Assay for Promiscuous and Specific Inhibitors of Cruzain (without detergent); Cruzipain (Trypanosoma cruzi), P25779; 200,000 compounds, 2.3% hits; purified cruzain, Z-FR-AMC fluorescence, no detergent; AID 1476, 2009; Potency, µM, most hits filed as inhibitors; further: nearly all actives have a fitted effect of over 40% in size
#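 Detergent-free condition (0.00005% Triton X-100) in acetate buffer pH 5.5 with DTT. 1.5 nM enzyme and compound were pre-mixed 15 min, then 2 uM Z-FR-AMC substrate added; reaction progress from fluorescence change between first and third reads (60 s).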
# A number is an active result; 0 = inactive; ? = inconclusive. This is a sample that favours compounds with a hit; in the whole collection about 2.5% have one here. The call rests on the fitted dose curve; in most records, active means well fitted curve in the direction sought with a large enough effect; inconclusive means small, poorly fitted or top-dose-only effect, or another doubt; inactive means no such curve, though single readings can be large; an effect the other way counts as inactive or inconclusive.
SMILES,Cruzain Triton,Cruzain inh noDet
Cc1ccc(C)c(CN2C(=O)c3ccccc3Sc3ccc(C(=O)NCc4cccs4)cc32)c1,0,?
COCCn1c(=NC(=O)CN2C(=O)CCC2=O)sc2cc(S(N)(=O)=O)ccc21,0,0
Cc1ccc(C(=O)COC(=O)c2cc(-c3ccccc3)nc3ccccc23)cc1C,0,0
O=C1CN(C(=O)CSc2nc3ccccc3n2CCc2ccccc2)c2ccccc2N1,0,0
CC(C)(C)c1ccc(C(=O)Nc2ccc(Cl)cc2C(=O)c2ccccc2)cc1,0,0
O=C(CSc1nc2cc3ccccc3cc2[nH]1)Nc1cccc(C(F)(F)F)c1,0,?
CCOc1cccc2sc(NC(=O)c3ccc(S(=O)(=O)N4CCCc5ccccc54)cc3)nc12,0,2µM
Cc1ccc(N2C(=O)CSC23C(=O)N(CC(=O)NCCc2ccccc2)c2ccccc23)cc1C (centres undefined),0,0
COc1ccc(-c2nn(-c3ccccc3)cc2C(=O)n2nnc3ccccc32)cc1,0,16µM
Cc1cc(-c2nc3ncccc3o2)ccc1N,28µM,?
CCCc1c(OCC(O)COc2ccc3c(=O)cc(C(=O)O)oc3c2CCC)ccc(C(C)=O)c1O (centres undefined),0,?
O=C(O)/C=C(/C(=O)O)[C@]12CCN3CC4=CCO[C@@H]5CC(=O)N[C@@H]1C5[C@H]4C[C@H]32 (some centres undefined),0,0
CCCC[C@@H]1C[C@H]1C(NC(=O)c1cccs1)c1ccc(Cl)cc1 (some centres undefined),0,0
COc1ccc(OCc2ccc(-c3nc(C#N)c(N4CCN(c5cccc(Cl)c5)CC4)o3)o2)cc1,0,0
Cc1c2oc3c(C)ccc(C(=O)N[C@@H]4C(=O)N[C@@H](C(C)C)C(=O)N5CCC[C@@H]5C(=O)N(C)CC(=O)N(C)[C@@H](C(C)C)C(=O)O[C@H]4C)c3nc-2c(C(=O)N[C@@H]2C(=O)N[C@@H](C(C)C)C(=O)N3CCC[C@@H]3C(=O)N(C)CC(=O)N(C)[C@@H](C(C)C)C(=O)O[C@H]2C)c(N)c1=O,0,?
NCCc1ccc(S(=O)(=O)O)cc1[N+](=O)[O-],0,0
CCCCC(=O)OC1CCC2C3CCc4cc(O)ccc4C3CC[C@]12C (some centres undefined),0,0
CC1(C)OC2CC3C4CC(F)C5=CC(=O)C=CC5(C)C4C(O)CC3(C)[C@]2(C(=O)CO)O1 (some centres undefined),0,0
CCCNC(=O)C(=O)NCC(c1ccc2c(c1)OCO2)N1CCOCC1 (centres undefined),0,0
CC(=O)N1CCC[C@@]2(CCN(Cc3nccs3)C2)C1,0,0
COc1cccc(-n2cc(C(=O)NCc3ccccc3OC)c3ccccc3c2=O)c1,0,0
COc1ccc(N(C(=O)c2ccc(OC)c(OC)c2)S(=O)(=O)c2ccc(Cl)cc2)cc1,0,0
CCn1c(NC(=S)Nc2ccccc2)nc2ccccc21,0,25µM
Cn1c(=O)c2cc(S(=O)(=O)NC(Cc3ccccc3)C(=O)NCc3ccco3)ccc2n(C)c1=O (centres undefined),20µM,16µM
CC(C)(C)NC(=O)[C@@H]1C[C@H]2CCCC[C@@H]2CN1C[C@H](O)[C@H](Cc1ccccc1)NC(=O)[C@@H](CC(N)=O)NC(=O)c1ccc2ccccc2n1,0,0
SMILES,Cruzain Triton,Cruzain inh noDet
Cc1cc(-c2csc(N)n2)c(C)n1-c1ccc(Cl)c(Cl)c1,0,13µM
COc1ccc(CCNC(=O)c2ccc3c(c2)c(C)c(C)n3Cc2ccccc2)c(OC)c1OC,0,?
CC[C@@]1([C@@H]2O[C@@H]([C@H]3O[C@@](O)(CO)[C@H](C)C[C@@H]3C)C[C@@H]2C)CC[C@H]([C@]2(C)CC[C@]3(C[C@H](O)[C@@H](C)[C@@H]([C@@H](C)[C@@H](OC)C(C)C(=O)O)O3)O2)O1 (some centres undefined),0,0
Cc1nc(C(=O)Nc2ccc(Cl)cc2Cl)nn1-c1cc(OC(C)C)c(Cl)cc1Cl,0,25µM
CCc1cccc(C)c1Nc1c(-c2cccs2)nc2nc(C)cc(C)n12,0,0
COc1ccc(N2CCN(S(=O)(=O)c3cccc(C(F)(F)F)c3)CC2)cc1,0,0
COc1ccc(-c2cc(C(F)(F)F)nc(SCC(=O)NC(C)c3ccccc3)n2)cc1 (centres undefined),0,0
CCOc1ccc(CN2C(=O)c3ccccc3Sc3ccc(C(=O)NCc4ccco4)cc32)cc1,0,31.6µM
COC(=O)c1cc2sc(Cl)cc2n1CC(=O)NCCC(C)C,0,25µM
O=C(COC(=O)c1cccs1)Nc1nc(-c2ccccc2)cs1,0,10µM
CCOC(=O)CN1C=C(c2ccc3ccccc3n2)C(C[N+](=O)[O-])c2ccccc21 (centres undefined),0,25µM
CCC(CO)NC(=O)[C@@H]1C=C2c3cccc4[nH]cc(c34)C[C@H]2N(C)C1 (some centres undefined),0,?
COCc1cc(=O)[nH]c(Nc2nc(C)c3cc(OC)ccc3n2)n1,0,0
Cc1ccc([N+](=O)[O-])cc1S(=O)(=O)N(C(=O)c1ccncc1)c1ccc2oc3c(c2c1)CCCC3,0,13µM
COc1cccc(-n2c(-c3ccco3)nc3c(cnn3-c3ccccc3C)c2=O)c1,0,0
CN1c2ccccc2C(C)(C)C12C=Nc1c(cc(N3CCOCC3)c3ccccc13)O2 (centres undefined),0,25µM
Cc1cccc(S(=O)(=O)c2c(N)n(/N=C/c3ccccc3)c3nc4ccccc4nc23)c1,0,4µM
CC1CCc2c(sc(NC(=O)c3ccc(-c4ccccc4[N+](=O)[O-])o3)c2C#N)C1 (centres undefined),0,10µM
CC(C)Sc1nnc([C@@H](N)Cc2c[nH]c3ccccc23)o1,0,0
COc1ccc(/C=C/C(=O)Oc2cccc(/C=N/NC(=O)COc3c(C)cccc3C)c2)cc1,0,16µM
O=C(CSc1nc(=O)n(CCN2CCOCC2)c2c1CCC2)Nc1ccc(Cl)c(Cl)c1,0,0
O=C(O)CC[P+](c1ccccc1)(c1ccccc1)c1ccccc1,0,0
O=C(CSc1nccn1Cc1ccc(Cl)cc1)Nc1ccc2c(c1)OCO2,0,0
COc1ccccc1NS(=O)(=O)c1ccc(Cl)c(NC(=S)NC(=O)C2CCCC2)c1,0,?
Cc1ccc(S(=O)(=O)/C(=C/Cl)NC(=O)c2ccccc2)cc1,22µM,25µM
SMILES,Cruzain Triton,Cruzain inh noDet
CCN(Cc1ccccc1)c1ccc(/C=N/NS(=O)(=O)c2cccc([N+](=O)[O-])c2)cc1,0,25µM
COc1ccc(/C=C/C=N/NC(=O)COc2ccc(OC)cc2)cc1,0,0
CCCCn1c(CCNC(=O)CC)nc2ccccc21,0,0
N#C/C(=C\c1cc([N+](=O)[O-])c(N2CCCCC2)cc1N1CCCCC1)c1nn(-c2ccccc2)c(N)c1C#N,0,7.9µM
COC(=O)[C@@]1(Cc2ccc(OC)cc2)[C@H]2c3cc(C(=O)N4CCCC4)n(CCF)c3C[C@H]2CN1C(=O)c1ccccc1,0,?
O=C1OCCN1C(=O)[C@H]1[C@H](c2ccc(Cl)cc2)C(c2ccc(F)cc2)=NN1c1ccc(Br)cc1,0,11µM
COc1nc(N2CCCCCC2)nc(N2CCCCCC2)n1,0,0
CCOC(=O)c1ccc(NS(=O)(=O)c2ccc3[nH]c4c(c3c2)CCCCC4)cc1,0,?
O=C(NCCc1nc2ccccc2[nH]1)Nc1ccccc1,0,0
CCOC(=O)C(NC(=O)N1CCCCC1)(c1ccccc1)C(F)(F)F (centres undefined),0,0
Cc1nc(NC(=S)NC(=O)COc2ccc(Cl)cc2)ccc1Br,0,?
CCCn1c(NC(=S)Nc2ccccc2)nc2ccccc21,0,0
O=S(=O)(c1ccccc1)N1CCC2(CCCN(c3ccccc3)C2)CC1,0,0
CCOc1ccc(CCNC(=O)c2ccc3c(c2)c(C)c(C)n3C)cc1,0,0
C[C@@]1([C@@H](NC(=O)c2cccs2)c2ccc(-c3ccccc3)cc2)C[C@H]1C1CCCCC1,0,7.9µM
Cc1[nH]c2ccccc2c1/C=N/Nc1ccc([N+](=O)[O-])cc1,0,25µM
CCOc1ccc(-n2c(SCC(N)=O)nc3c(oc4ccccc43)c2=O)cc1,0,0
Cc1ccc2c(c1)c(=O)c(C(=O)c1ccccc1)cn2Cc1ccccc1F,0,0

# High-throughput results from PubChem.
